# “And” between values parts separate entries of the source, which are not always exact repeats. Equal entries are not always repeated. Some compounds were tested as several samples or in several runs, with calls that do not always agree. The source made the active and inactive calls. How the source made its calls: active means hit-call score of the fitted dose curve at least 0.9, where 1 is the maximum; inactive means score below 0.9.
# Test: APR_HepG2_StressKinase_24hr: Apredica 24-hour HepG2 Assay for Stress Kinase (AID 2282922)
# Conditions: HepG2 stress kinase (phospho-c-Jun) imaging, actives raise or lower the signal
# Procedure, shortened: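 Read-out: phospho-c-Jun immunofluorescence (Cy3 secondary) quantified by high-content imaging at 20x, nuclei defined by Hoechst 33342. Human HepG2 liver cells dosed 24 hr, 0.39–200 uM, DMSO 0.5% v/v; gain or loss of signal fitted relative to DMSO.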
SMILES,outcome,AC50
CNC(=O)Oc1cccc(N=CN(C)C)c1,inactive,–
Clc1ccccc1-c1nnc(-c2ccccc2Cl)nn1,inactive,–
Cc1cc(C)nc(NC(=O)NS(=O)(=O)c2ccccc2C(=O)OC2COC2)n1,inactive,–
O=C(O)COc1ccc(Cl)cc1Cl,inactive,–
COC(=O)c1ccccc1S(=O)(=O)NC(=O)N(C)c1nc(C)nc(OC)n1,inactive,–
Oc1ccc(Cl)cc1Cc1ccccc1,inactive,150 µM (active) and 99 µM (active)

# Test: APR_HepG2_p53Act_72hr: Apredica 72-hour HepG2 Assay for p53 Activation (AID 2282923);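 further: average cellular p53 protein immunofluorescence intensity in HepG2 cells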
# Conditions: high-content imaging, actives raise or lower the signal
# Procedure, shortened: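 Imaging-based endpoint: after 72 hr compound exposure (up to 200 uM, 0.5% DMSO), fixed and permeabilized monolayers were labelled with anti-p53 antibody and imaged; signal change in either direction was fitted relative to DMSO controls.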
SMILES,outcome,AC50
OCCOc1ccccc1,inactive,–
CC1(c2ccc(Oc3ccccc3)cc2)OC(=O)N(Nc2ccccc2)C1=O (configuration not stated),–,121 µM (active)
CC(C)(C)C(O)C(Oc1ccc(Cl)cc1)n1cncn1 (configuration not stated),inactive,–
O=S1OCC2C(CO1)C1(Cl)C(Cl)=C(Cl)C2(Cl)C1(Cl)Cl (configuration not stated),inactive,–
CC(C)OC(=O)Nc1cccc(Cl)c1,inactive,–
COP(=S)(OC)Oc1ccc([N+](=O)[O-])cc1,inactive,–
O=C(O)C(F)(F)C(F)(F)C(F)(F)C(F)(F)C(F)(F)C(F)(F)C(F)(F)F,inactive,–
O=[N+]([O-])c1c(Cl)c(Cl)c(Cl)c(Cl)c1Cl,inactive,–
CCCN(CCOc1c(Cl)cc(Cl)cc1Cl)C(=O)n1ccnc1,inactive,–
O=S(=O)(O)C(F)(F)C(F)(F)C(F)(F)C(F)(F)C(F)(F)C(F)(F)C(F)(F)C(F)(F)F,inactive,5.6 µM (active) and 106 µM (active)
Oc1cc(Cl)ccc1Oc1ccc(Cl)cc1Cl,inactive,14.9 µM (active) and 16.3 µM (active)
CCC(C)(NC(=O)c1cc(Cl)c(C)c(Cl)c1)C(=O)CCl (configuration not stated),inactive,–
CNC(=O)Oc1ccccc1OC(C)C,inactive,–
O=C1c2ccccc2C(=O)N1SC(Cl)(Cl)Cl,inactive,–
ClC1C(Cl)C(Cl)C(Cl)C(Cl)C1Cl (configuration not stated),inactive,–
[2H]C1([2H])[n+]2ccccc2-c2cccc[n+]2C1([2H])[2H],inactive,–
COC(=O)c1ccccc1CS(=O)(=O)NC(=O)Nc1nc(OC)cc(OC)n1,inactive,–
CC[C@H](C)[C@H]1O[C@]2(C=C[C@@H]1C)C[C@@H]1C[C@@H](C/C=C(\C)[C@@H](O[C@H]3C[C@H](OC)[C@@H](O[C@H]4C[C@H](OC)[C@@H](O)[C@H](C)O4)[C@H](C)O3)[C@@H](C)/C=C/C=C3\CO[C@@H]4[C@H](O)C(C)=C[C@@H](C(=O)O1)[C@]34O)O2 (tested in a mixture with another compound),inactive,–
CNC(=O)Oc1cccc(N=CN(C)C)c1,inactive,–
Cc1cc(C)nc(NC(=O)NS(=O)(=O)c2ccccc2C(=O)OC2COC2)n1,inactive,–
O=C(O)COc1ccc(Cl)cc1Cl,inactive,–
COC(=O)c1ccccc1S(=O)(=O)NC(=O)N(C)c1nc(C)nc(OC)n1,inactive,–
Oc1ccc(Cl)cc1Cc1ccccc1,inactive,111 µM (active) and 125 µM (active)

# Test: APR_HepG2_MitoMass_72hr: Apredica 72-hour HepG2 Assay for Mitochondrial Mass (AID 2282924);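 further: MitoTracker Red CMXRos stain intensity per cell imaged as mitochondrial mass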
# Conditions: high-content imaging, actives raise or lower the signal
# Procedure, shortened: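 Read-out: MitoTracker Red fluorescence intensity from automated imaging (20x, six fields per well) in human HepG2 liver cells. Dosing ran 72 hr, 0.39–200 uM, 0.5% DMSO; bidirectional curve fitting versus DMSO baseline.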
SMILES,outcome,AC50
OCCOc1ccccc1,inactive,–
CC1(c2ccc(Oc3ccccc3)cc2)OC(=O)N(Nc2ccccc2)C1=O (configuration not stated),inactive,–
CC(C)(C)C(O)C(Oc1ccc(Cl)cc1)n1cncn1 (configuration not stated),inactive,98 µM (active)
O=S1OCC2C(CO1)C1(Cl)C(Cl)=C(Cl)C2(Cl)C1(Cl)Cl (configuration not stated),inactive,–
CC(C)OC(=O)Nc1cccc(Cl)c1,inactive,–
COP(=S)(OC)Oc1ccc([N+](=O)[O-])cc1,inactive,–
O=C(O)C(F)(F)C(F)(F)C(F)(F)C(F)(F)C(F)(F)C(F)(F)C(F)(F)F,inactive,–
Cc1[nH]c(=O)n(C(C)(C)C)c(=O)c1Cl,inactive,–
O=[N+]([O-])c1c(Cl)c(Cl)c(Cl)c(Cl)c1Cl,inactive,–
CCCN(CCOc1c(Cl)cc(Cl)cc1Cl)C(=O)n1ccnc1,inactive,–
O=S(=O)(O)C(F)(F)C(F)(F)C(F)(F)C(F)(F)C(F)(F)C(F)(F)C(F)(F)C(F)(F)F,inactive,–
Oc1cc(Cl)ccc1Oc1ccc(Cl)cc1Cl,inactive,170 µM (active)
CCC(C)(NC(=O)c1cc(Cl)c(C)c(Cl)c1)C(=O)CCl (configuration not stated),inactive,–
CNC(=O)Oc1ccccc1OC(C)C,inactive,–
CNC(=O)CSP(=S)(OC)OC,inactive,–
O=C1c2ccccc2C(=O)N1SC(Cl)(Cl)Cl,inactive,–
ClC1C(Cl)C(Cl)C(Cl)C(Cl)C1Cl (configuration not stated),inactive,–
[2H]C1([2H])[n+]2ccccc2-c2cccc[n+]2C1([2H])[2H],inactive,–
COC(=O)c1ccccc1CS(=O)(=O)NC(=O)Nc1nc(OC)cc(OC)n1,inactive,–
CC[C@H](C)[C@H]1O[C@]2(C=C[C@@H]1C)C[C@@H]1C[C@@H](C/C=C(\C)[C@@H](O[C@H]3C[C@H](OC)[C@@H](O[C@H]4C[C@H](OC)[C@@H](O)[C@H](C)O4)[C@H](C)O3)[C@@H](C)/C=C/C=C3\CO[C@@H]4[C@H](O)C(C)=C[C@@H](C(=O)O1)[C@]34O)O2 (tested in a mixture with another compound),inactive,–
CNC(=O)Oc1cccc(N=CN(C)C)c1,inactive,–
Clc1ccccc1-c1nnc(-c2ccccc2Cl)nn1,inactive,–
Cc1cc(C)nc(NC(=O)NS(=O)(=O)c2ccccc2C(=O)OC2COC2)n1,inactive,–
O=C(O)COc1ccc(Cl)cc1Cl,inactive,–
COC(=O)c1ccccc1S(=O)(=O)NC(=O)N(C)c1nc(C)nc(OC)n1,inactive,–
Oc1ccc(Cl)cc1Cc1ccccc1,inactive,88 µM (active)

# Source: PubChem BioAssay (EPA / NIEHS)
